In the library only some 5.3% were active in any assay of this set; here they are far more common.
HP1b binding inh: blocks HP1-beta chromodomain binding to methylated histone tails | P83916 | AlphaScreen HP1-beta / biotin-H3K9me3 peptide binding | Potency, µM (titrated, usually from 114 µM), inactives show at the top dose activity change, negative = inhibition, usual class: inhibitors | 390,000 tested, 0.56% active | AID 540317; also: potency is read from the fitted curve at half-maximal effect; nearly all actives have a fitted effect of over 70% in size
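AlphaScreen: HP1-beta (50 nM) preformed 30 min with biotin-H3(1-18)K9me3 peptide (50 nM) in PBS pH 7.4, 0.01% Tween-20. Compound added for 30 min at RT, then streptavidin donor/nickel chelate acceptor beads (10 ug/mL) for 30 min.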
TDP1 inh: inhibitors of human tyrosyl-DNA phosphodiesterase TDP1 | recombinant TDP1, AlphaScreen DNA substrate cleavage | 350,000 tested, 0.28% active | Potency, µM (series often up to 130 µM), inactives show top-dose activity change, negative = inhibition, usual class: inhibitors | Q9NUW8 | AID 485290; also: potency is read from the fitted curve at half-maximal effect; % is scaled to controls: 0 for no effect and ±100 for the full control effect; nearly all actives have a fitted effect of over 40% in size
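Enzyme-compound mixtures sat 15 min at room temperature, followed by a 5 min reaction with 15 nM final substrate and 10 min with AlphaScreen beads. Recombinant human Tdp1 was used at 1 nM final.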
Six1-Eya2 blk: Six1/Eya2 interaction inhibition; Q15475+O00167; AlphaScreen GST-Six1/His-Eya2 binding, biochemical; active compounds read low; activity change, % (test concentration not listed); 360,000 tested, 0.56% active; AID 651725; in the data active = activity change below about -65%; inconclusive = mostly about -30% to -63%; also: % is scaled to controls: 0 for no effect and ±100 for the full control effect
Target sequence (O00167 whole entry, looked up): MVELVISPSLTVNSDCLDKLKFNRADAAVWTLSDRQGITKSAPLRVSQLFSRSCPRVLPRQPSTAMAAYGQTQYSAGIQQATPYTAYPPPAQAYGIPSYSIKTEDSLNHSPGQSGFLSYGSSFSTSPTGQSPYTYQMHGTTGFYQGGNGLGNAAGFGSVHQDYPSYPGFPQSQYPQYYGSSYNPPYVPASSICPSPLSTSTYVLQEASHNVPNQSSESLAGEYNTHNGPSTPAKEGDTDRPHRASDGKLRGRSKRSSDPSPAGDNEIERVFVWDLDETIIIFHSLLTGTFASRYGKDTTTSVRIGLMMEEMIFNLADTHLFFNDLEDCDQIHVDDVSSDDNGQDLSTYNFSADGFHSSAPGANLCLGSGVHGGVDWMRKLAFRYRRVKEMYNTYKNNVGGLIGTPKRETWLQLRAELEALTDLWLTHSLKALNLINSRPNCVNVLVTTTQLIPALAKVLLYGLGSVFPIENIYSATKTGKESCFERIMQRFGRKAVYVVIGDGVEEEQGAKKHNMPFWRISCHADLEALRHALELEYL
Target sequence (Q15475 whole entry, looked up): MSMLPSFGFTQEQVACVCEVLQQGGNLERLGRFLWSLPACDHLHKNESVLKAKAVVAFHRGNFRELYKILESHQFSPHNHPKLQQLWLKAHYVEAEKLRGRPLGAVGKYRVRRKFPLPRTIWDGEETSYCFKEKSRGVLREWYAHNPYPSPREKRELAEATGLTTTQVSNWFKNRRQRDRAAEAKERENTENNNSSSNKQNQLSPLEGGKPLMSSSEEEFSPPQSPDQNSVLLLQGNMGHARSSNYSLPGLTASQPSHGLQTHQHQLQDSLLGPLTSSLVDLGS
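Six1/Eya2 binding was read as AlphaScreen signal after compounds were pinned into GST-Six1 plus His-tagged Eya2 (5X stock 250/500 nM) in pH 8.0 Tris/NaCl/TCEP buffer, beads added, then incubated 1 h, 37 C, dark.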
CtBP-E1A inh: blocks the CtBP interaction with E1A; activity change, % (concentration not given with the values); 340,000 tested, 0.49% active; AlphaScreen GST-E1A/His-CtBP binding, 1536-well; active compounds read low; AID 651724; in the data active = activity change below about -65%; inconclusive = mostly about -30% to -63%; also: % is scaled to controls: 0 for no effect and ±100 for the full control effect
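GST-E1A and His-tagged CtBP (125 nM each as 5X stock) were preincubated with pin-transferred compound for 2 h at 37 °C in the dark, then glutathione donor and nickel acceptor beads were added for 1 h before AlphaScreen reading.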
JMJD2A Tudor inh: inhibitors of human JMJD2A Tudor domain; O75164; AlphaScreen JMJD2A-Tudor / H3K4me3 peptide binding; Potency, µM (highest dose often 114 µM), without a hit: top-dose activity change, negative = inhibition, actives largely listed as inhibitors; 390,000 tested, 4.4% active; also: potency is read from the fitted curve at half-maximal effect; % is scaled to controls: 0 for no effect and ±100 for the full control effect; nearly all actives have a fitted effect of over 50% in size
BAZ2B inh: BAZ2B (human) inhibition; AlphaScreen BAZ2B-H3K14Ac peptide displacement; Q9UIF8; AID 504333; Potency, µM (titrated, usually from 114 µM), for the others: top-dose activity change, negative = inhibition, usual class: inhibitors; 360,000 tested, 4.4% active; also: potency is read from the fitted curve at half-maximal effect; % is scaled to controls: 0 for no effect and ±100 for the full control effect; nearly all actives have a fitted effect of over 60% in size
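BAZ2B 50 nM plus b-H3(5-23)K14Ac 50 nM, PBS pH 7.4/0.01% Tween-20, 30 min RT; compound added (max 110 uM), 30 min RT; streptavidin donor/Ni-chelate acceptor beads 10 ug/mL final, 20 min dark; AlphaScreen read.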
An asterisk follows results filed as active; ? = inconclusive; / = no result shown; ! = repeats disagree; [ ] = dose if it differs, or a comment. Unless noted, calls follow the shape of the dose curve; as a rule, active = well fitted inhibition curve with a large enough effect; inconclusive = small, poorly fitted or top-dose-only effect; inactive = no such curve, though single readings can be large or run the other way.

SMILES	HP1b binding inh	TDP1 inh	Six1-Eya2 blk	CtBP-E1A inh	JMJD2A Tudor inh	BAZ2B inh
CC[C@H](C)[C@H](NC(=O)[C@@H](N)Cc1ccc(O)cc1)C(=O)NCC(=O)N[C@@H](CO)C(=O)N[C@@H](CCCN=C(N)N)C(N)=O	/	5.6%	/	/	/	/
CN1C(=O)C(c2ccc([N+](=O)[O-])cc2[N+](=O)[O-])C(=O)N(C)C1=O	17.9%	/	-3.5	/	?	50.1µM*
Oc1c(Cl)cc(Cl)cc1CN1CCN(Cc2ccccc2)CC1	31.0%	4.1%	-73.1*	-6.4	-14.7%	?
Oc1ccc(Br)cc1CN1CCN(c2ccccc2)CC1	40.4%	0.0%	-6.4	-3.5	-17.8%	-5.6%
CC1COC2=C1C(=O)C(=O)c1c2ccc2c1CCCC2(C)C (stereo unspecified)	/	20.4%	/	/	/	/
COC(=O)C1=C(c2cc3ccccc3o2)C[C@@H]2CC[C@H]1N2C(=O)NC(C)C	52.2%	/	1.7	6.4	39.8µM*	/
CCc1ccc(CN2CCN(Cc3cc(Br)ccc3O)CC2)cc1	25.1µM*	0.0%	-2.5	-2.6	22.4µM*	44.7µM*
OCCNCCc1c[nH]c2ccc(OCc3ccccc3)cc12	-8.9%	/	-28.2	/	39.8µM*	?
O=C(Cc1ccccc1)N1CCN(Cc2cccnc2)CC1	-44.9%	-10.5%	5.9	6.1	4.47µM*	31.6µM*
CCC(=O)N1CCN(c2cc3c(cc2F)c(=O)c(C(=O)O)cn3CC)CC1	3.2%	/	-9.1	-5.3	6.31µM*	/
CCn1cc(C(=O)N2CCC3(CC2)OCCO3)c(=O)c2cc(S(=O)(=O)N3CCCC3)ccc21	9.1%	7.8%	6.4	2.0	-5.7%	-0.4%
COc1ccc(Nc2c(-c3cc(Br)ccc3O)nc3ncccn23)cc1OC	?	4.3%[12.3 µM]	/	/	20µM*	14.1µM*
Cc1cccc(-n2c(C)n[nH]c2=S)c1C	44.6%	/	5.5	-0.2	44.7µM*	4.7%
O=C1NC(=O)N(Cc2ccccc2)C(=O)/C1=C/c1cnc(-c2ccccc2)nc1	-6.3%	-2.5%	-0.8	2.7	79.4µM*	-33.8%
CNc1ccc2nc3ccccc3[n+](C)c2c1	?	/	-75.3*	/	-33.3%	35.5µM*
Oc1c(Cl)cccc1Cl	/	3.1%	/	/	/	/
CN(C)c1ccc(/C=C/C=C2/C(=O)NC(=O)N(c3ccccc3)C2=O)cc1	15.8µM*	3.0%	6.1	-2.3	?	12.6µM*
CC(N)(COP(=O)(O)Oc1ccccc1)C(=O)O (stereo unspecified)	/	4.9%	/	/	/	/
CCCCC/C=C\C/C=C\C/C=C\C/C=C\CCCC(=O)N(Cc1ccc(O)c(Cl)c1)Cc1ccc(O)c(Cl)c1	/	-3.1%	/	/	/	/
C=CCN1C(=O)NC(=O)/C(=C/C=C/c2ccccc2)C1=O	?	-5.3%	-7.3	1.8	-21.0%	?
C[C@H]1COC2=C1C(=O)C(=O)c1c2ccc2c1CCCC2(C)C	?	21.3%	?	-26.9	31.6µM*	14.1µM*
O=C(O)Cn1cc(/C=C2\C(=O)NC(=O)N(c3ccc(Cl)cc3)C2=O)c2ccccc21	29.2%	/	-2.4	/	-20.4%	?
C[N+]1(C)C2CCC1CC(OC(=O)c1ccco1)C2 (stereo unspecified)	31.6%	/	-0.9	8.9	-7.8%	-14.6%
CN(C)c1ccc(/C=C2\C(=O)NC(=O)N(Cc3ccc(F)cc3)C2=O)cc1	20.1%	-2.6%	10.1	5.9	-11.0%	-9.9%
CC(=O)N1CCN(Cc2ccc(Cl)nc2)CC1	16.2%	/	3.3	6.5	0.7%	-3.5%
SMILES	HP1b binding inh	TDP1 inh	Six1-Eya2 blk	CtBP-E1A inh	JMJD2A Tudor inh	BAZ2B inh
CCOC(=O)[C@]12Cc3cc(Cl)ccc3[C@H]1N(Cc1ccccc1)C(=O)c1ccccc12	19.1%	/	-6.9	-0.1	-15.2%	/
O=C1CC=C2C3CC4N(CCC45c4cc(O)c(O)cc4N1C25)CC3=CCBr (stereo unspecified)	?	/	-23.1	3.1	3.55µM*	/
NC(N)=Nc1ccc2[nH]c3c(c2c1)C[C@]1(O)[C@@H]2Cc4ccc(O)c5c4[C@]1(CCN2CC1CC1)[C@@H]3O5	/	-4.8%[56.1 µM]	/	/	/	/
CN1CC[C@@]2(c3cccc(O)c3)Cc3nc4ccccc4cc3C[C@H]2C1	/	7.1%	/	/	/	/
O=[N+]([O-])c1ccc(N2CCCC2)c(F)c1Br	8.3%	3.5%	-15.8	-2.4	-18.1%	-31.5%
CN1CC[C@@]2(C)c3cc(O)ccc3N(C)C2O1 (stereo partly specified)	-15.6%	3.2%	/	/	-20.7%	/
COc1ccc(C=O)cc1OC	/	9.9%	/	/	/	/
CCCOc1ccc(N2CC(C(=O)Nc3ccccc3F)CC2=O)cc1 (stereo unspecified)	26.9%	0.0%	0.9	-1.4	-7.5%	2.5%
O=c1ccc(=O)[nH][nH]1	/	2.0%	/	/	/	/
C[N+]1(C)C2CCC1CC(OC(=O)c1c[nH]c3ccccc13)C2 (stereo unspecified)	27.2%	-7.4%[56.1 µM]	-2.8	2.4	50.1µM*	-31.3%
C[N+]1(C)CCc2cc3c(cc2[C@H]1[C@@H]1OC(=O)c2c1ccc1c2OCO1)OCO3	49.5%	2.7%	0.1	2.0	25.1µM*!	?
N#Cc1c(Oc2cccc(OS(=O)(=O)CCCC(F)(F)F)c2)cccc1C(F)(F)F	/	-1.0%	/	/	/	/
c1ccc(C2(N3CCCC3)CCCCC2)cc1	/	6.2%	/	/	/	/
O=C1NC(=O)N(c2ccc(Cl)cc2)C(=O)/C1=C\c1ccc(Sc2nc3ccccc3[nH]2)o1	39.8µM*	-4.5%	?	-27.4	10µM*	28.2µM*
O=C(O)c1[nH]c(=O)[nH]c(=O)c1F	-1.2%	-2.9%	3.8	-0.9	7.08µM*	50.1µM*
C[N+]1=C2CCCCCN2C(O)(c2ccccc2)C1 (stereo unspecified)	10.9%	-1.0%	3.9	8.1	44.7µM*	-2.5%
CN1CC[C@@]2(C)c3cc(O)ccc3N(C)[C@@H]12	?	6.0%	-0.8	?	3.98µM*!	/
CN1C(=O)N(C)C(=O)C2(Cc3cc(N)ccc3N3CCN(c4ccccc4F)CC32)C1=O (stereo unspecified)	/	-6.1%	/	/	/	50.1µM*
CCC(C=C[C@@H]1OC(=O)C=C[C@H]1C)=C[C@H](C)CC=CC(C)=C[C@@H](C)C(=O)[C@@H](C)[C@H](O)[C@@H](C)CC(C)=CC(=O)O	/	1.26µM*	/	/	/	/
CCOP(=O)(OCC)/C(C#N)=C/c1cc(OC)ccc1OC	40.9%	5.7%	8.0	/	-7.7%	-6.1%
COC(=O)COc1ccc(C[C@@H](C)NC[C@H](O)c2cccc(Cl)c2)cc1	/	8.2%	/	/	/	/
O=C(O)c1ccc[nH]c1=S	38.4%	-2.7%	2.2	-0.8	0.891µM*	39.8µM*
C=Cn1ccnc1P(=S)(c1ccn(C)c1)c1nccn1C=C	10.4%	3.0%	2.4	-7.7	-28.6%	6.3%

Screening data from PubChem.
